Source: PubChem (ICCB-Longwood Screening Facility, Harvard Medical School)
S aureus helic: blocks Staphylococcus aureus DNA helicase. AID 485395. actives 0.05% (n = 120,000). purified S. aureus helicase, fluorescence unwinding assay. inhibition, % (test concentration not listed); in the data active means inhibition above about 25%, passing the limit was not always enough
Sa growth 42C: inhibitors of Staphylococcus aureus growth at 42 °C; AID 720641; S. aureus RN4220 growth, OD600, 20 h; stronger effect = lower value; relative growth, % (concentration not given with the values); actives 0.53% (n = 170,000);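 active means relative growth at most 50% at the other temperature and 20+ points below 30 °C, or under 10% at both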
Of the large screens only hits and unclear results are named; the others gave an inactive call. Only a selection was taken, and hits are over-represented in it overall.

CCCCCCCCCCCCCCCC[N+](C)(C)C	Sa growth 42C -0.5 (no result: S aureus helic)
CCn1c(C)c(C(=O)O)c2cc(OC)ccc21	none
CC(=O)Nc1ccc(-c2ccccc2)cc1	none (no result: S aureus helic)
COc1ccc2c(c1OC)C(=O)OC2C1c2cc3c(cc2CCN1C)OCO3 (stereo unspecified)	none
CC(C)Nc1ccc(Nc2ccccc2)cc1	Sa growth 42C 4.5
CN(C)C(=S)SSC(=S)N(C)C	Sa growth 42C -0.7 (no result: S aureus helic)
Cc1ccc(C)c(NC2=NCCS2)c1	none
Cc1ccc2c(c1)C1CN(C)CCC1N2C(=O)Cc1cccs1 (stereo unspecified)	none
Cn1c(=O)c2ncnnc2n(C)c1=O	Sa growth 42C 5.9
CN(C)[C@@H]1C(=O)C(C(N)=O)=C(O)[C@@]2(O)C(=O)C3=C(O)c4c(O)cccc4[C@@](C)(O)[C@H]3C[C@@H]12	Sa growth 42C -0.1 (no result: S aureus helic)
Cc1ccc2c(c1)C1CN(C)CCC1N2Sc1ccc(Cl)cc1 (stereo unspecified)	Sa growth 42C -1.3
CCCN1CCC(N2CCC(O)CC2)CC1	none
Cc1ccccc1CN1C(=O)CN=C(c2ccccc2)c2cc(Cl)ccc21	none (no result: S aureus helic)
O=C(COc1ccccc1)N1CCN(Cc2ccccn2)CC1	none
CN(C)C1(c2nnnn2CCOC(=O)Nc2ccc(Cl)cc2)CCCCC1	none
N#C/C(=C\c1cnc[nH]1)S(=O)(=O)c1cccs1	none (no result: S aureus helic)
O=c1c2ccccc2nc(/C=C/c2cccc3ccccc23)n1-c1ccc(Cl)cc1	none (no result: S aureus helic)
O=C(Nc1ccc(F)c([N+](=O)[O-])c1)c1cccn(Cc2ccccc2)c1=O	none (no result: S aureus helic)
Cc1ccc(C(O)(c2ccc(C)c(C)c2)C2CN3CCC2CC3)cc1C (stereo unspecified)	Sa growth 42C 22.6
CC(C)(C)NCC(O)c1cc(Cl)c(N)c(Cl)c1 (stereo unspecified)	none (no result: S aureus helic)
CC(C)N1CCC(c2ccccc2)C1 (stereo unspecified)	none
CN1CCc2cc3c(c4c2C1Cc1ccccc1-4)OCO3 (stereo unspecified)	Sa growth 42C 0.1
OC(c1cccs1)(c1cccs1)C1CN2CCC1CC2 (stereo unspecified)	none
Cc1nc(-c2ccccc2)nc(OC(=O)N(C)C)c1Oc1ccc(Cl)cc1Cl	none (no result: S aureus helic)
